Tg IFNy HTS – T. gondii growth inhibition with IFN-gamma, primary screen, cell-based; hit rate 3.8% among 69,000; activity change, negative = inhibition, % (test concentration not listed); Toxoplasma gondii growth in IFN-gamma-treated host cells; active compounds read low; in the data active = activity change below about -70%, passing the limit was not always enough;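 also: host cells are HeLa cells infected with Toxoplasma gondii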
Active calls of the source: *; ! = not confirmed by another sample. The sample as a whole holds a higher share of hits than the screen did.

Results for CCOc1ccccc1C(=O)Nc1ccc(-c2nc(Cn3nc(C)cc3C)c(C)o2)cc1 ?
Tg IFNy HTS: 44.2

How did Cc1cc(C)n(-c2ccc(C(=O)Nc3nnc(CCc4ccccc4)s3)cc2)n1 do in these assays?
Tg IFNy HTS: -26.0

How did COc1ccc(S(=O)(=O)Nc2cncc(C(=O)Nc3ccc(F)cc3F)c2)cc1OC do in these assays?
Tg IFNy HTS: 35.2

How did Cc1cc(C)n(Cc2nc(-c3ccc(NC(=O)CCc4ccccc4)cc3)oc2C)n1 do in these assays?
Tg IFNy HTS: -69.2

How did CCn1c(=O)c(-c2nc(-c3ccc(F)c(Br)c3)no2)c(O)c2ccccc21 do in these assays?
Tg IFNy HTS: 4.4

What do the screens show for `CC(C)CCNC(=O)Cn1ncc2c(N3CCC(C)CC3)ncnc21`?
Tg IFNy HTS: 130.8

What do the screens show for `NC(=O)c1csc(-c2cccc(C(=O)O)c2)n1`?
Tg IFNy HTS: -2.4

What do the screens show for `Clc1ccc(Nc2nc(Nc3ccc(Cl)cc3)nc(Oc3ccccc3)n2)cc1`?
Tg IFNy HTS: -100.2*

How did Cc1cnn(Cc2nc(-c3ccc(NC(=O)CC4CCCC4)cc3)oc2C)c1 do in these assays?
Tg IFNy HTS: -15.1

What do the screens show for `O=C(Nc1sc(NC(=O)c2cccs2)nc1-c1cccs1)c1ccccc1`?
Tg IFNy HTS: 2.3

What do the screens show for `CN1Cc2c(C(=O)Nc3cccc(Cl)c3)ncn2-c2ccccc2S1(=O)=O`?
Tg IFNy HTS: -6.8

How did CC(C)(C)[S@](=O)N1Cc2cc(C(=O)NC3CCC3)nc(-c3cccc(Br)c3)c2[C@@H]1CCO do in these assays?
Tg IFNy HTS: -74.9*

What do the screens show for `C=C[C@H]1CN2CC[C@H]1C[C@@H]2[C@@H](O)c1ccnc2ccc(OC)cc12`?
Tg IFNy HTS: -88.2*!

Results for COC(=O)c1c(NCc2ccccc2Br)c2cc(F)ccc2[nH]c1=O ?
Tg IFNy HTS: -40.3

What do the screens show for `CCn1nc(C)c(CN(CCOC)c2ncnc3oc(C)nc23)c1C`?
Tg IFNy HTS: 121.2

How did CCOC(=O)C1CCCN(C(=O)c2nc(-c3ccc(C)cc3)n3c2CCCCC3)C1 (centres undefined) do in these assays?
Tg IFNy HTS: 222.9

What do the screens show for `CCc1nc(OCC(=O)Nc2cccc(Cl)c2)c2ccccc2n1`?
Tg IFNy HTS: 3.7

What do the screens show for `CN(C)C(=O)N1CCN(CC2CC2)c2ncccc2C1`?
Tg IFNy HTS: 8.4

How did COc1ccc(NC(=S)NCCSc2ccc(Cl)cc2)cc1 do in these assays?
Tg IFNy HTS: -42.0

How did CCn1c(C2CCCN(c3ncnc4sc(C)cc34)C2)n[nH]c1=O (centres undefined) do in these assays?
Tg IFNy HTS: -2.9

How did CCN(Cc1ccncc1)C(=O)CCC(=O)NC1CCCC1 do in these assays?
Tg IFNy HTS: -13.9

Results for Cc1nc(-c2cc(S(=O)(=O)N3CCCCC3C)c(C)s2)sc1C (centres undefined) ?
Tg IFNy HTS: -10.5

How did Cc1cc(C)n(C(=O)c2ccoc2C)n1 do in these assays?
Tg IFNy HTS: -34.0

How did Cc1cccc(S(=O)(=O)N2CCCn3nnc(Cn4cccn4)c3C2)c1 do in these assays?
Tg IFNy HTS: 9.0

Results for Cc1cc(SCc2ccc(C(=O)O)cc2)nc(SCc2ccc(Cl)cc2)n1 ?
Tg IFNy HTS: 38.3

How did O=C(NCc1cccc(F)c1)c1cc2c(s1)CCN2C(=O)c1ccccc1 do in these assays?
Tg IFNy HTS: -81.8*

Results for Cc1ccsc1[C@@H]1CCN(C(=O)c2ccc(-n3cnnc3)cc2)C[C@H]1O ?
Tg IFNy HTS: -81.1*

What do the screens show for `O=S(=O)(c1cccs1)N1CCC2(CC1)NCCN=C2NCc1ccc(F)c(Cl)c1`?
Tg IFNy HTS: 15.3

How did Cc1nn(Cc2ccccc2)c(C)c1CC(=O)NCCn1ccnc1 do in these assays?
Tg IFNy HTS: -8.4

How did Cc1ccc(NC(=O)CS(=O)CC(=O)Nc2ccc3c(c2)CCC3)cc1Cl (centres undefined) do in these assays?
Tg IFNy HTS: -88.2*

How did CC1CCN(Cc2ccc(C(=O)N3CC(c4cccnc4)C3)o2)CC1 do in these assays?
Tg IFNy HTS: -5.6

How did COc1ccccc1NC(=O)Cn1c(=O)n(Cc2ccco2)c(=O)c2sccc21 do in these assays?
Tg IFNy HTS: -58.4

What do the screens show for `O=C(Nc1cccc(OCCN2CCOCC2)c1)c1csc2c1CCCC2`?
Tg IFNy HTS: 13.6

What do the screens show for `COc1ccc(S(=O)(=O)N(C)C[C@H]2Oc3c(NC(=O)c4nc5ccccc5s4)cccc3C(=O)N([C@@H](C)CO)C[C@H]2C)cc1`?
Tg IFNy HTS: -82.4*

How did Cc1cc(CN(C)Cc2ccc(-n3cccn3)cc2)n[nH]1 do in these assays?
Tg IFNy HTS: -2.6

What do the screens show for `CCOc1cccc(C2c3[nH]c4ccccc4c3CCN2C(=O)c2ccc(Br)cc2)c1` (centres undefined)?
Tg IFNy HTS: -97.8*

Results for O=C(OOC(=O)c1ccccc1)c1ccccc1 ?
Tg IFNy HTS: -43.9

How did Cc1cc(C)c(CN2CCCC(Cn3ccnc3C)C2)c(-n2cccn2)c1 (centres undefined) do in these assays?
Tg IFNy HTS: 6.9

What do the screens show for `CN(Cc1ccco1)[C@H]1CN(C(=O)c2ccco2)C[C@@H]2CCCO[C@H]21`?
Tg IFNy HTS: -1.0

What do the screens show for `C(=C\c1ccco1)/CN1CCCn2cncc2C1`?
Tg IFNy HTS: -1.5

How did CN(C)C(=O)CN1CC[C@@H](OCC2CC2)[C@@H]1Cc1cnn(C)c1 do in these assays?
Tg IFNy HTS: -2.3

Results for CCOC(=O)c1oc2ccccc2c1NC(C)=O ?
Tg IFNy HTS: 15.7

How did O=C(CN1CCN(S(=O)(=O)N2CCCC2)CC1)NCC1COc2ccccc2O1 (centres undefined) do in these assays?
Tg IFNy HTS: 6.8

What do the screens show for `O=C(Cn1ncc2c(N3CCN(c4ccccn4)CC3)ncnc21)Nc1cccc(Cl)c1`?
Tg IFNy HTS: -50.1
